Experiment [1] can be described thus: NCI Yeast Anticancer Drug Screen. Data for the rad50 strain (AID 155).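 Also: 0% = growth of vehicle-only cultures of the same strain.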 The conditions noted are these: S. cerevisiae rad50 strain growth inhibition, hits give high values. The essentials: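 A DNA repair-deficient yeast mutant serves as the test organism; compound-induced growth inhibition is calculated against vehicle-treated cells.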
Experiment [2] is described as follows: NCI Yeast Anticancer Drug Screen. Data for the mec2-1 strain (AID 157). The conditions noted are these: S. cerevisiae mec2-1 strain, hits give high values. The method, boiled down:
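Compounds were applied to mec2-1 yeast cells. Their growth was then compared with that of vehicle-treated cultures to give growth inhibition.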

Experiment [3] is described as follows: NCI Yeast Anticancer Drug Screen. Data for the sgs1 mgt1 strain (AID 161).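 Also: 0% = growth of cultures given vehicle only.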 As to conditions: S. cerevisiae sgs1 mgt1 strain, hits give high values. The essentials: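 Compounds are added to genetically altered yeast, and growth is compared with cultures given vehicle alone to give percent inhibition.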
Experiment [4] in a line: NCI Yeast Anticancer Drug Screen. Data for the cln2 rad14 strain (AID 165).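 Also: 0% = growth equal to vehicle treated cultures.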 As to conditions: S. cerevisiae cln2 rad14 strain, hits give high values. The method, boiled down: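 Strain: cln2 rad14 yeast, altered in cell cycle control and DNA damage repair. Read-out: growth inhibition vs vehicle.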
A short description of experiment [5]: NCI Yeast Anticancer Drug Screen. Data for the bub3 strain (AID 167). The conditions noted are these: S. cerevisiae bub3 mutant strain, hits give high values. The method, boiled down:
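Inhibition values come from growth of compound-treated mutant yeast normalised to vehicle-treated controls.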

Experiment [6] is described as follows: NCI Yeast Anticancer Drug Screen. Data for the mlh1 rad18 strain (AID 175). The conditions noted are these: S. cerevisiae mlh1 rad18 strain growth inhibition, hits give high values. The method, boiled down:
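A repair-deficient yeast strain is exposed to test compound, and growth is scored relative to vehicle-treated controls.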

[7] abbreviates: at 5.0 µM (retest, dose inferred, filed as 0.5).
Setting [8] is: at 50.0 µM (retest, dose inferred, filed as 5.0).

This is part of a sample that, as a whole, favours compounds with a hit. Of some 79,000 tested, about 15% had one in any assay. A number with no mark means an inactive call. Calls of active or inactive are those of the source. Rule as the data show it: active = growth inhibition above about 70%; inactive = the rest.

As to `CN(C(=O)c1cccs1)C(=S)N1CCN(c2ccccc2)CC1`, the growth inhibition is -26% in experiment [1] (setting [7]); 66% in experiment [1] (setting [8]); 79.8% (active) in experiment [1] (at 50.0 µM); 6% in experiment [2] (setting [7]); 68% in experiment [2] (setting [8]); 67% in experiment [2] (at 50.0 µM). In addition, the growth inhibition in experiment [3] (setting [7]) was -2%; in experiment [3] (setting [8]), 70% (active); in experiment [3] (at 50.0 µM), 84.8% (active); in experiment [4] (setting [7]) it was -8%; in experiment [4] (setting [8]) it was 56%; in experiment [4] (at 50.0 µM) it was 49.9%. Moreover, the growth inhibition was -14% in experiment [5] (setting [7]); 83% (active) in experiment [5] (setting [8]); 61.3% in experiment [5] (at 50.0 µM); -18% in experiment [6] (setting [7]); 90% (active) in experiment [6] (setting [8]); 67.2% in experiment [6] (at 50.0 µM).
On to `Cc1cc(C)c(C(=O)C(Br)C(Br)c2ccccc2)c(C)c1` (stereo not given), for which the growth inhibition in experiment [1] (setting [7]) was 54%; in experiment [1] (setting [8]) it was 94% (active); in experiment [1] (at 50.0 µM), 95.6% (active); in experiment [2] (setting [7]) it was 43%; in experiment [2] (setting [8]), 97% (active); in experiment [2] (at 50.0 µM) it was 95.5% (active). The growth inhibition in experiment [3] (setting [7]) is 63%; in experiment [3] (setting [8]), 95% (active); in experiment [3] (at 50.0 µM) it was 95.8% (active); in experiment [4] (setting [7]), 15%; in experiment [4] (setting [8]), 91% (active); in experiment [4] (at 50.0 µM), 83.4% (active). Besides, the growth inhibition was 47% in experiment [5] (setting [7]); 93% (active) in experiment [5] (setting [8]); 94.5% (active) in experiment [5] (at 50.0 µM); 46% in experiment [6] (setting [7]); 94% (active) in experiment [6] (setting [8]); 95.6% (active) in experiment [6] (at 50.0 µM).
For the compound `COc1cc(C2c3cc4c(cc3OC(NNc3ccccc3)C2C)OCO4)cc(OC)c1O` (stereo not given), the growth inhibition is -5% in experiment [1] (setting [7]); 97% (active) in experiment [1] (setting [8]); 98.2% (active) in experiment [1] (at 50.0 µM); -15% in experiment [2] (setting [7]); 98% (active) in experiment [2] (setting [8]); 98.7% (active) in experiment [2] (at 50.0 µM). Further, the growth inhibition in experiment [3] (setting [7]) is -13%; in experiment [3] (setting [8]), 99% (active); in experiment [3] (at 50.0 µM) it was 98.4% (active); in experiment [4] (setting [7]) it was -5%; in experiment [4] (setting [8]) it was 96% (active); in experiment [4] (at 50.0 µM), 98.6% (active). Further, the growth inhibition was -7% in experiment [5] (setting [7]); 97% (active) in experiment [5] (setting [8]); 98.7% (active) in experiment [5] (at 50.0 µM); -11% in experiment [6] (setting [7]); 97% (active) in experiment [6] (setting [8]); 98.3% (active) in experiment [6] (at 50.0 µM).
Turning to `O=C1c2cc([N+](=O)[O-])ccc2-c2cc([N+](=O)[O-])ccc21`, the growth inhibition in experiment [1] (setting [7]) is 44%; in experiment [1] (setting [8]), 32%; in experiment [1] (at 50.0 µM), 91.2% (active); in experiment [2] (setting [7]) it was 39%; in experiment [2] (setting [8]), 39%; in experiment [2] (at 50.0 µM) it was 92.8% (active). Also, the growth inhibition in experiment [3] (setting [7]) was 73% (active); in experiment [3] (setting [8]) it was 97% (active); in experiment [3] (at 50.0 µM), 93.3% (active); in experiment [4] (setting [7]), 46%; in experiment [4] (setting [8]) it was 99% (active); in experiment [4] (at 50.0 µM) it was 68%. The growth inhibition in experiment [5] (setting [7]) was 80% (active); in experiment [5] (setting [8]) it was 97% (active); in experiment [5] (at 50.0 µM) it was 91.2% (active); in experiment [6] (setting [7]) it was 21%; in experiment [6] (setting [8]) it was 34%; in experiment [6] (at 50.0 µM), 74.5% (active).
As for `CSC(=N)N1N=C2/C(=C/c3ccccc3)CCC[C@H]2[C@H]1c1ccccc1`, the growth inhibition is -17% in experiment [1] (setting [7]); -14% in experiment [1] (setting [8]); 21.4% in experiment [1] (at 50.0 µM); -7% in experiment [2] (setting [7]); -2% in experiment [2] (setting [8]); -6.7% in experiment [2] (at 50.0 µM). The growth inhibition in experiment [3] (setting [7]) was -13%; in experiment [3] (setting [8]), 13%; in experiment [3] (at 50.0 µM), 40.7%; in experiment [4] (setting [7]), -35%; in experiment [4] (setting [8]) it was 5%; in experiment [4] (at 50.0 µM), -14.8%. Further, the growth inhibition in experiment [5] (setting [7]) was -3%; in experiment [5] (setting [8]), 5%; in experiment [5] (at 50.0 µM), 4.45%; in experiment [6] (setting [7]), -10%; in experiment [6] (setting [8]), 29%; in experiment [6] (at 50.0 µM) it was 27.9%.
As for `CSC(=S)N/N=C\C(O)C(O)C(O)C(O)CO` (stereo not given), the growth inhibition in experiment [1] (setting [7]) is -2%; in experiment [1] (setting [8]), 9%; in experiment [1] (at 50.0 µM), 97.6% (active); in experiment [2] (setting [7]), -2%; in experiment [2] (setting [8]) it was 0%; in experiment [2] (at 50.0 µM), 95.8% (active). Besides, the growth inhibition in experiment [3] (setting [7]) was -2%; in experiment [3] (setting [8]), 1%; in experiment [3] (at 50.0 µM), 95.2% (active); in experiment [4] (setting [7]) it was 0%; in experiment [4] (setting [8]) it was 0%; in experiment [4] (at 50.0 µM) it was 70.3% (active). For the same compound, the growth inhibition in experiment [5] (setting [7]) was -1%; in experiment [5] (setting [8]) it was -2%; in experiment [5] (at 50.0 µM), 96.3% (active); in experiment [6] (setting [7]), -2%; in experiment [6] (setting [8]) it was 9%; in experiment [6] (at 50.0 µM), 97.8% (active).
Take `CCN(CC)c1cc(Nc2c3ccc(Cl)cc3nc3cc(Cl)ccc23)ccc1O`: the growth inhibition in experiment [1] (setting [7]) was 1%; in experiment [1] (setting [8]), 4%; in experiment [1] (at 50.0 µM), 34.5%; in experiment [2] (setting [7]), -39%; in experiment [2] (setting [8]), -3%; in experiment [2] (at 50.0 µM) it was -11.2%. Also, the growth inhibition in experiment [3] (setting [7]) was -3%; in experiment [3] (setting [8]) it was -4%; in experiment [3] (at 50.0 µM) it was -4.35%; in experiment [4] (setting [7]), -6%; in experiment [4] (setting [8]) it was -3%; in experiment [4] (at 50.0 µM), 71.7% (active). Further, the growth inhibition was -5% in experiment [5] (setting [7]); -10% in experiment [5] (setting [8]); 0.75% in experiment [5] (at 50.0 µM); 0% in experiment [6] (setting [7]); -2% in experiment [6] (setting [8]); -0.95% in experiment [6] (at 50.0 µM).
On to `O=C(O)C(O)C(O)C(OC1OC(CO)C(O)C(O)C1O)C(O)CO.[Br][Pt].[NH-]C1CCCCC1[NH-]` (stereo not given), for which the growth inhibition was 50% in experiment [1] (setting [7]); 97% (active) in experiment [1] (setting [8]); 67.8% in experiment [1] (at 50.0 µM); 65% in experiment [2] (setting [7]); 88% (active) in experiment [2] (setting [8]); 62.9% in experiment [2] (at 50.0 µM). Also, the growth inhibition in experiment [3] (setting [7]) was 89% (active); in experiment [3] (setting [8]), 99% (active); in experiment [3] (at 50.0 µM) it was 89.5% (active); in experiment [4] (setting [7]), 24%; in experiment [4] (setting [8]), 72% (active); in experiment [4] (at 50.0 µM) it was 72% (active). In addition, the growth inhibition is 79% (active) in experiment [5] (setting [7]); 97% (active) in experiment [5] (setting [8]); 83.6% (active) in experiment [5] (at 50.0 µM); 69% in experiment [6] (setting [7]); 98% (active) in experiment [6] (setting [8]); 56% in experiment [6] (at 50.0 µM).
As to `Cc1[nH]nc(C(F)(F)F)c1N=NN1CCOCC1`, the growth inhibition in experiment [1] (setting [7]) is 62%; in experiment [1] (setting [8]), 99% (active); in experiment [1] (at 50.0 µM) it was 99.2% (active); in experiment [2] (setting [7]) it was 89% (active); in experiment [2] (setting [8]) it was 99% (active); in experiment [2] (at 50.0 µM), 99.7% (active). Besides, the growth inhibition in experiment [3] (setting [7]) was 55%; in experiment [3] (setting [8]), 99% (active); in experiment [3] (at 50.0 µM), 99.5% (active); in experiment [4] (setting [7]), 47%; in experiment [4] (setting [8]) it was 99% (active); in experiment [4] (at 50.0 µM), 99.5% (active). Further, the growth inhibition in experiment [5] (setting [7]) is 19%; in experiment [5] (setting [8]), 99% (active); in experiment [5] (at 50.0 µM), 99.4% (active); in experiment [6] (setting [7]), 79% (active); in experiment [6] (setting [8]), 99% (active); in experiment [6] (at 50.0 µM), 99.5% (active).
With `COc1nc(NC2OCC(O)C(O)C2O)c(Cl)c(=O)n1C` (stereo not given), the growth inhibition was 0% in experiment [1] (setting [7]); -1% in experiment [1] (setting [8]); -15.4% in experiment [1] (at 50.0 µM); -1% in experiment [2] (setting [7]); -5% in experiment [2] (setting [8]); -3.7% in experiment [2] (at 50.0 µM). For the same compound, the growth inhibition in experiment [3] (setting [7]) was -2%; in experiment [3] (setting [8]), -3%; in experiment [3] (at 50.0 µM), 11.4%; in experiment [4] (setting [7]) it was -1%; in experiment [4] (setting [8]), -3%; in experiment [4] (at 50.0 µM) it was 30.4%. In addition, the growth inhibition in experiment [5] (setting [7]) was -2%; in experiment [5] (setting [8]), -4%; in experiment [5] (at 50.0 µM) it was 10.2%; in experiment [6] (setting [7]), -5%; in experiment [6] (setting [8]), -7%; in experiment [6] (at 50.0 µM), -7.85%.

Values taken from PubChem BioAssay (NCI).
